# Bioassay records (PubChem)
# Sampled rows, rich in hits. Any-hit rate of the full collection: about 1.4%.
# MBD2 DNA inh: inhibitors of MBD2 binding to methylated DNA, primary screen, biochemical, TR-FRET, DNA-binding domain, human; Methyl-CpG-binding domain protein 2 (Homo sapiens), Q9UBB5; MBD2 binding to methylated oligonucleotide; inhibition, % at 4.4 µM; actives 0.31% (n = 370,000); in the data active = inhibition above about 13%
# LEDGF integ inh: blockers of LEDGF/p75-dependent integrase strand transfer – biochemical, TR-FRET, high throughput, primary screen | HIV-1 integrase (with human LEDGF/p75) | actives 0.64% (n = 370,000) | TR-FRET IN-LEDGF/p75 DNA integration, Eu/Cy5 | inhibition, % at 3.7 µM;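 active = inhibition above the screen-wide mean plus 3 SD, cut at about 13% in these data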;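 also: signal is the Cy5 over europium emission ratio at 671 and 618 nm; 0% = plate median of compound wells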
# UHRF1 binding: UHRF1 methylated DNA binding inhibitors, primary screen, counter-screen for MBD2 inhibitor project, biochemical, TR-FRET, human UHRF1, single concentration | UHRF1 binding to methylated oligo | inhibition, % at 4.4 µM | actives 0.75% (n = 370,000) | E3 ubiquitin-protein ligase UHRF1 (Homo sapiens), Q96T88; in the data active = inhibition above about 21%;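 also: UHRF1 SRA domain binding a hemimethylated CpG hairpin DNA probe; 0% = median of test compound wells and 100% = reference inhibitor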
# CASP6 VEID inh: human caspase-6 inhibitors, primary screen, biochemical, VEID-R110 fluorescence, single point, set 2 | actives 0.53% (n = 350,000) | inhibition, % at 12.5 µM | purified caspase-6, Z-VEID-R110 cleavage fluorescence | AID 686996, 2013;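 active = mean inhibition across replicates at least about 35%, with every replicate also reaching that limit, limit read from the data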;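 also: 0% = median of neutral control wells and 100% = no fluorescence left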
# IN multimer up: HIV-1 IN multimer formation enhancers, counter-screen for LEDGF/p75 integration inhibitor project, biochemical, TR-FRET | shares compounds with LEDGF integ inh | AID 1053131, 2014 | activation, % at 7.7 µM | TR-FRET HIV-1 integrase multimerization | actives 17% (n = 2,000); in the data active = activation above about 8.9%
# TR-FRET interf: TR-FRET optical interference artefacts, confirmation, artefact control for LEDGF/p75-dependent integration inhibitor project, biochemical, HIV-1 IN multimerization; TR-FRET optical interference counterscreen; shares compounds with LEDGF integ inh; 2,000 tested, under 10 active; AID 1053135, 2014; inhibition, % at 7.7 µM;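 active = inhibition above the mean over all tested compounds plus 3 SD, which no compound reached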;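 also: 0% = integrase with antibodies and DMSO and 100% = antibodies without integrase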
# LEDGF integ conf: inhibitors of HIV-1 IN-LEDGF/p75 DNA integration, confirmation, biochemical, TR-FRET | shares compounds with LEDGF integ inh | TR-FRET LEDGF/p75-dependent HIV-1 integration | actives 36% (n = 2,000) | AID 1053136, 2014 | inhibition, % at 3.7 µM; in the data active = inhibition above about 14%
# Starred values were filed as active, the others as inactive; nt = no result given; ! = not active in a repeat.
SMILES,MBD2 DNA inh,LEDGF integ inh,UHRF1 binding,CASP6 VEID inh,IN multimer up,TR-FRET interf,LEDGF integ conf
O=C(C[C@H]1C[C@H]2c3cc(NC(=O)Cc4ccncc4)ccc3O[C@H]2[C@H](CO)O1)NCc1cccc(F)c1,nt,nt,nt,7,nt,nt,nt
Cc1ccccc1NC(=O)NC1(C(=O)N2CCOCC2)CCCCC1,2,5,1,1,nt,nt,nt
CCc1nnc(N/N=C/c2c(Cl)cccc2Cl)n1N,4,49*,6,nt,-4,14,13
COc1ccccc1N1C(=O)CC(Nc2ccc(N3CCOCC3)cc2)C1=O (configuration not stated),0,15*,1,nt,1,-3,-3
CCN(Cc1ccc(NC(C)=O)cc1)CC1CCCN(CCc2cccc(OC)c2)C1 (configuration not stated),-4,63*,0,-12,0,3,0
CN(Cc1ccccc1)c1cc2c(c3c1ccn3C)C1CCC2C1 (configuration not stated),-2,52*,-4,-2,-1,3,-5
O=C(N/N=C/C=C\c1ccco1)c1cccs1,3,15*,8,34,8,-30,20*
O=C(NCCc1ccc(F)cc1)c1coc(=O)c(Br)c1,2,0,2,0,nt,nt,nt
N#Cc1nc(COc2ccccc2Cl)oc1N1CCCC1,7,19*,8,-3,1,-4,-7
CC(=O)c1cccc(NC(=O)CN(c2cccc(F)c2)S(C)(=O)=O)c1,2,0,1,nt,nt,nt,nt
CCOC(=O)c1c2ccc(OCC(=O)NN)cc2n2ccccc12,1,23*,11,9,3,-14,6
O=C(NCCCN1CCCC1=O)c1cc2nc(-c3ccco3)cc(C(F)(F)F)n2n1,-2,20*,-2,4,-1,3,6
O=C1c2cc(O)c(O)cc2OC(c2ccc(O)c(O)c2)C1O (configuration not stated),2,49*,1,55*,15*,-75,55*
O=C(c1cn(-c2ccccc2)nc1-c1ccncc1)n1nnc2ccccc21,-4,16*,-4,0,1,-7,0
C=CCn1c(C)cc(C(=O)Cn2ncc(Cl)c(Cl)c2=O)c1C,7,26*,20,5,26*,-92,39*
CCC(=O)N(C)C[C@@H]1[C@@H](c2ccc(-c3ccccc3F)cc2)[C@H](CO)N1C(C)=O,nt,nt,nt,6,nt,nt,nt
CCOC(=O)CCCCC(=O)c1[nH]c(=O)[nH]c1CSc1nc(C)cc(=O)[nH]1,5,35*,0,-3,4,-16,49*
Cc1ccc(S(=O)(=O)N=Nc2c(O)[nH]c3ccccc23)cc1C,-3,3,-4,nt,nt,nt,nt
CCOC(=O)CCCCC(=O)c1[nH]c(=O)[nH]c1CN1CCOCC1,-4,17*,-1,-2,0,-1,13
O=C(CS(=O)(=O)Cc1ccccc1)Nc1ccc(Cl)cn1,7,88*,0,nt,5,-19,2
CC(C)NC(=O)N(C)C[C@@H]1Oc2c(NC(=O)Nc3ccccc3)cccc2C(=O)N([C@H](C)CO)C[C@@H]1C,nt,nt,nt,0,nt,nt,nt
O=C(O)c1cc(Cl)ccc1-c1ccc(/C=C/c2cc(C(F)(F)F)[nH]c(=O)n2)o1,1,17*,3,45*,-1,6,11
CCC(CC)C(=O)Nc1cccc(C(=O)Nc2nccs2)c1,-5,0,1,nt,nt,nt,nt
NNc1ccc([N+](=O)[O-])c2[nH][nH]c(=O)c12,5,19*,40*,94*,35*,-176,44*
O=C1C=C(O)c2cccc(O)c2C1=O,-9,22*,12,77*,8,-29,14*
SMILES,MBD2 DNA inh,LEDGF integ inh,UHRF1 binding,CASP6 VEID inh,IN multimer up,TR-FRET interf,LEDGF integ conf
O=C(NC(=S)Nc1cccc([N+](=O)[O-])c1)C1CCCC1,-5,88*,-4,-4,-2,12,4
C[C@@H]1CN([C@H](C)CO)C(=O)c2cccc(NS(=O)(=O)c3cccs3)c2O[C@H]1CN(C)Cc1ccc(Cl)c(Cl)c1,nt,nt,nt,-1,nt,nt,nt
C[C@@H]1CN([C@H](C)CO)C(=O)c2cc(NC(=O)Nc3ccc4c(c3)OCO4)ccc2O[C@@H]1CN(C)Cc1ccc(Cl)c(Cl)c1,nt,nt,nt,0,nt,nt,nt
CC(C)NC(=O)N1[C@H](CO)[C@@H]2c3ccccc3N(C(=O)c3ccncc3)C[C@@H]21,nt,nt,nt,0,nt,nt,nt
COc1ccc(NC(=O)N(C)C[C@@H]2Oc3ccc(NC(=O)CCC(F)(F)F)cc3CC(=O)N([C@H](C)CO)C[C@H]2C)cc1,nt,nt,nt,-6,nt,nt,nt
O=c1c(Br)ccc(Br)cc1Br,4,15*,-1,26,2,-8,30*
NCCCCCNC(=O)/C=N\O,6,34*,1,nt,-1,4,-8
COc1cccc(NC2=C(NCCO)C(=O)c3ccccc3C2=O)c1,-18,7,-12,10,nt,nt,nt
CC(=O)N(C)C[C@H]1Oc2ncc(C#C[C@H](C)O)cc2C(=O)N([C@@H](C)CO)C[C@@H]1C,nt,nt,nt,0,nt,nt,nt
O=C(NCc1ccccc1)c1cc(-c2ccco2)on1,3,16*,0,4,0,0,1
CCC(=O)N1[C@@H]2c3cccc(=O)n3C[C@H]1[C@H](CO)[C@H]2C(=O)NCc1ccc(F)cc1,nt,nt,nt,0,nt,nt,nt
Cc1nc2sc(C(c3ccco3)N3CCc4ccccc4C3)c(O)n2n1 (configuration not stated),-3,21*,8,nt,0,1,11
C[C@]12CCC(=O)C=C1CC[C@@H]1[C@@H]2CC[C@@]2(C)[C@H]1CC[C@]2(O)C(=O)CO,-5,1,-1,5,nt,nt,nt
Cc1ccc(S(=O)(=O)N2CCOCC2)cc1NC(=O)CNCc1ccccc1Cl,-5,1,0,-1,nt,nt,nt
C[C@@H]1O[C@@H](Oc2c(-c3ccc(O)c(O)c3)oc3cc(O)cc(O)c3c2=O)[C@H](O)[C@H](O)[C@H]1O,0,21*!,4,19,16*,-81,58*
O=C1C=C(c2c(O)ccc3ccccc23)c2ccccc2C1=O,-2,-2,3,22,nt,nt,nt
CO[C@@H]1CC[C@H]2CCOc3ccc(C#N)cc3C(=O)N(C)C[C@@H](OC)[C@H](C)C(=O)N(C)C[C@@H]1O2,nt,nt,nt,1,nt,nt,nt
CC(=O)NC(=S)Nc1cccc([N+](=O)[O-])c1,1,-2,0,6,nt,nt,nt
